# Reference: PubChem BioAssay AID1347076 (National Center for Advancing Translational Sciences (NCATS), 2019)
# Out of some 400,000 compounds screened, about 13,000 (3.2%) were called active. About 18% were inconclusive and are not listed. Many of the other results were omitted from the sample, so actives are more common in it than they were. A number with no mark means an inactive call. Calls follow the shape of the dose curve; as a rule, active = well fitted cell-killing curve with a large enough effect; inconclusive = small, poorly fitted or top-dose-only effect, or effect the other way; inactive = flat fitted curve, though single readings scatter.
# Experiment: qHTS assay for MDR1-selective chemotherapeutics: Primary screen using the drug-selected MDR subline cells KB-V1; also: nearly all actives have a fitted effect of over 60% in size
# Details: KB-V1 MDR cells viability, CellTiter-Glo, 72 h; series mostly up to 46.1 µM; activity change, negative = cytotoxicity: at the top concentration
# How it was run: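 KB-V1 MDR subline cells in DMEM (phenol-red free, 10% FBS) exposed to compounds in qHTS concentration series for 72 h at 37 degrees C. Viability read by CellTiter-Glo luminescence; concentration-effect curves fitted after normalization and correction.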
# % is scaled to controls: 0 for no effect and ±100 for the full control effect; potency is read from the fitted curve at half-maximal effect.
Compound,"activity change, negative = cytotoxicity",Potency
CCc1ccc(-c2nn(-c3ccccc3C)cc2C(=O)N2CCN(C3CCS(=O)(=O)C3)CC2)cc1 (stereo not given),,14.6 µM (active)
O=C1CC(c2ccc(F)cc2F)c2cc3c(cc2N1)OCO3 (stereo not given),0%,
COc1cc(OC)c(OC)cc1/C=C1\C=Cc2ccccc21,-1.45%,
Nc1[nH]c(C(=O)c2ccccc2)c(-c2ccncc2)c1C(=O)NCc1cccc2ccccc12,-26.5%,
CCOc1ccc(NC(=O)c2cc3c(=O)n(Cc4cccs4)ccc3nc2C)cc1,-7.46%,
CCNC(=O)C1(C)CCCN(Cc2noc(-c3ccccc3OC)n2)C1 (stereo not given),-12.7%,
CSc1ncnc2c1ncn2CCCNCc1ccco1,-0.21%,
CCNC(=S)Nc1ccc2c(c1)c(=O)n(C)n2Cc1ccc(Cl)cc1,-0.147%,
Cc1ccc(CNC(=O)c2c(-c3ccccc3)noc2C)cc1,6.43%,
O=S(=O)(c1cccs1)N1CCc2ccccc2C1,-1.64%,
CN(C(=O)CSc1nnnn1-c1ccccc1)C1CCCCC1,-7.24%,
COc1ccccc1-n1c(SCC(=O)Nc2ccc(Cl)cc2)nc(O)c(Cc2ccccc2)c1=O,6.89%,
CCC(C(=O)NC(C)(C)C)n1c(-c2ccccc2)nc2ccccc21 (stereo not given),-16.9%,
CN(CC(=O)NNC(=O)CNC(=O)c1ccccc1Cl)S(=O)(=O)c1ccc(Cl)cc1,0%,
Cc1ccc2nc(CNC(=O)c3ccccc3)[nH]c2c1,9.02%,
Cc1ccc(-c2c(N)nc3ncccn23)cc1,3.58%,
O=C(COC(=O)c1ccccc1OCCOc1ccccc1)Nc1cccc(Br)c1,0%,
CCN(CC)S(=O)(=O)c1ccc(OC)c(NC(=O)CCc2c(C)noc2C)c1,-7.82%,
CN(CC(=O)Nc1ccccc1F)S(=O)(=O)c1ccc2c(c1)c(=O)n(C)c(=O)n2C,-0.676%,
O=C(COc1ccc(S(=O)(=O)N2CCCC2)cc1[N+](=O)[O-])N1CCCCC1,-20.5%,

Compound,"activity change, negative = cytotoxicity",Potency
Cc1cccc2cc(CN(C(=O)c3cccs3)c3ccccc3)c(=O)[nH]c12,,23.1 µM (active)
COc1ccccc1NC(=O)C(CC(=O)O)Cc1cc(C)cc(C)c1 (stereo not given),22.5%,
Cc1occc1C(=O)Nc1nnc(C2CCCCC2)s1,,16.4 µM (active)
Cc1c(CN2CCC(C)CC2)c(=O)n(-c2ccccc2)n1C,-7.43%,
CCn1c(SCC(=O)NCc2ccco2)nnc1-c1ccc(N)cc1,0%,
O=[N+]([O-])c1ccc(S(=O)(=O)N2CCN(c3nc(-c4ccccc4)nc4ccccc34)CC2)cc1,0%,
CCc1nnc2c3ccccc3nc(N3CCN(c4ccc(C)cc4C)CC3)n12,11%,
COC(=O)[C@@]12C[C@@H](CC(=O)NCCCCc3ccccc3)C(=O)N(Cc3ccccc3)C1=CCC(C)(C)C2,,23.1 µM (active)
COc1cccc(NC(=O)Nc2ccc3c(c2)N(C)C(=O)c2ccccc2S3)c1,-27%,
CC1(C(=O)NCc2ccccc2)CSCC(=O)N1CCCN1CCOCC1 (stereo not given),-3.51%,
CC1Cc2ccccc2N1C(=O)CSc1nnc(-c2ccc(S(=O)(=O)N3CCCC3)cc2)n1C (stereo not given),,16.4 µM (active)
CCN(CC)CCN(C)C(c1ccnc2ccccc12)c1nnnn1-c1ccc2c(c1)OCCO2 (stereo not given),-6.74%,
COc1ccccc1N1CC(O)=C(c2nc3ccccc3s2)C1=N,,10.3 µM (active)
COc1cc(-c2noc(C3CCCN(S(=O)(=O)c4cccc(Cl)c4)C3)n2)cc(OC)c1OC (stereo not given),-13.3%,
CC(=O)c1ccc(-c2cnc3c(NC=O)cc(-c4cccc(NS(C)(=O)=O)c4)cn23)cc1,0.977%,
CCOc1cc(C2C(C(=O)OC)=C(C)NC3=C2C(=O)c2ccccc23)ccc1O (stereo not given),0.212%,
COc1ccc(CCNC(=O)Cc2ccc(C)cc2)cc1OC,-23.9%,
Brc1nc2ncnc(NCc3ccco3)c2[nH]1,-7.71%,
CSc1ncnc2c1ncn2CCCNCC1CCCCC1,-20.3%,
COc1ccccc1N1CCN(Cc2ccc(OC)c3ccccc23)CC1,,16.4 µM (active)

Compound,"activity change, negative = cytotoxicity",Potency
Cc1ccc(Cc2nc3ccccc3nc2SCC(=O)Nc2cccc(C(F)(F)F)c2)cc1,0%,
O=C(Nc1cc(S(=O)(=O)Nc2ccc(Cl)cc2)ccc1O)c1ccc(F)cc1F,,23.1 µM (active)
COc1ccc(C2=Nn3c(nnc3-c3ccccc3OC)SC2)cc1OC1CCCC1,,5.8 µM (active)
CCCCNC(=O)CSc1nc2ccc(NC(=O)CSc3nnc(COc4ccccc4C)n3C)cc2s1,-28.6%,
O=C(CN1CCN(S(=O)(=O)c2ccc3ccccc3c2)CC1)NC(=O)NC1CCCCC1,,18.4 µM (active)
O=C(NNC(=O)c1cc2c(s1)CCCC2)c1ccccc1,14.5%,
CC(NC(=S)NNS(=O)(=O)c1ccc(C(C)(C)C)cc1)c1ccccc1 (stereo not given),-6.37%,
Cc1ccccc1CNC(=O)CSc1nnc(C)c2c(C)n(-c3ccccc3)nc12,-1.14%,
COCCn1c(SCC(=O)Nc2cc(OC)ccc2OC)nc2c(c1=O)SC(C)C2 (stereo not given),-7.8%,
COc1ccc2c(c1)C(c1cccs1)=NNC(c1cccnc1)=N2,-13.5%,
CCCCN1C(=O)C(CC(=O)NCc2cccs2)CC(C(=O)N2CCOCC2)=C1C (stereo not given),21.1%,
Cc1ccccc1NC(=O)Cn1cc(C(=O)c2cccs2)c2ccccc21,-23.2%,
O=C(CCCN1C(=O)C(c2ccccc2)Oc2cccnc21)Nc1ccccc1Br (stereo not given),-25.5%,
O=C1[C@H]2[C@@H](c3ccc(C(F)(F)F)cc3)N[C@]3(CCCN(Cc4ccc(Br)cc4)C3=O)[C@H]2C(=O)N1Cc1ccccc1,-1.88%,
COc1ccccc1N1CCN(C(=O)c2cc(=O)c3cc(C)ccc3o2)CC1,-19.3%,
CCOC(=O)c1ccc(NC(=O)Cc2cccs2)cc1,-14.2%,
Cc1ccc(Cn2c(=O)n(-c3ccc(C)cc3)c(=O)c3c2c2cc(C)ccc2n3C)cc1,21.8%,
COCCCNC(=O)CNC(=S)N(Cc1cc(OC)c(OC)c(OC)c1)C1CCCC1,,20.6 µM (active)
Cc1ccc(C(=O)Nc2nc(-c3ccccc3)ns2)cc1,-0.0266%,
O=C(C(=O)N1CCC(c2ccccc2)CC1)c1ccccc1,-16.7%,
